From PubChem BioAssay (NCATS) come the findings set out here.

Records with an inconclusive call do not appear. A number with no mark means an inactive call. Calls of active or inactive are those of the source. The call rests on the fitted dose curve; in most records, active means well fitted inhibition curve with a large enough effect; inconclusive means small, poorly fitted or top-dose-only effect; inactive means no such curve, though single readings can be large or run the other way.
On the % scale 0 is the no-effect control and ±100 the full control effect.

This test is described as follows: Primary qHTS for small molecule stabilizers of the endoplasmic reticulum resident proteome: Secreted ER Calcium Modulated Protein (SERCaMP) assay (AID 1508630). The conditions noted are these: SH-SY5Y GLuc-SERCaMP (Gaussia luciferase released on ER calcium loss) secretion, thapsigargin, luminescence; series mostly up to 38.4 µM; activity change, negative = inhibition: at the top concentration. The essentials: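 The SH-SY5Y reporter protocol was run at 3 concentrations up to 38.3 uM (primary) or 11 concentrations (follow-up): 16 h compound, 100 nM thapsigargin for 4 h, then extracellular luciferase luminescence.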
As for `COC(=O)Nc1nc2ccc(C(=O)c3ccc(F)cc3)cc2[nH]1`, the “activity change, negative = inhibition” value was 230%.

Consider `CC[C@@]1(O)C(=O)OCc2c1cc1n(c2=O)Cc2cc3cc(O)ccc3nc2-1`, for which the “activity change, negative = inhibition” value is 225%.

For the compound `CC(=O)OCCN1C(=O)c2c(C)nc3ccc(S(=O)(=O)N4CCOCC4)cc3c2C1=O`, the Potency entry was “inactive”.

Regarding `Cc1cc(Nc2cc(NC(=O)c3c(Cl)cccc3Cl)ccn2)nc(N)n1`, the “activity change, negative = inhibition” value was 20.5%.

On to `CC(C)[C@H](C(=O)Nc1ccc(C(=O)NO)cc1)c1ccccc1`, for which the “activity change, negative = inhibition” value was 258%.

Consider `Cc1cc(Nc2cc(N3CCN(C)CC3)nc(Sc3ccc(NC(=O)C4CC4)cc3)n2)n[nH]1`, for which the “activity change, negative = inhibition” value was 11.1%.

On to `C=CC(=O)Nc1cc2c(Nc3ccc(F)c(Cl)c3)ncnc2cc1C#CC(C)(C)N1CCN(C)CC1`, for which the “activity change, negative = inhibition” value is 74.3%.

Consider `CC(C)(C)c1cc(NC(=O)Nc2ccc(-c3cn4c(n3)sc3cc(OCCN5CCOCC5)ccc34)cc2)no1`, for which the “activity change, negative = inhibition” value is 0%.

In the case of `COCCOc1ccc2c(c1)ncn2-c1ccc2cccc(N3CCC(N)CC3)c2n1`, the “activity change, negative = inhibition” value is 83.7%.

For `c1nc2nc(Nc3ccc(N4CCOCC4)cc3)nc(NC3CCCCC3)c2[nH]1`, the “activity change, negative = inhibition” value was 360%.

Take `COc1cccc2nc(-c3cccs3)nc(NN3C(=O)C=C(C)C3=O)c12`: the “activity change, negative = inhibition” value is 229%.

In the case of `c1cc(-c2cnn3cc(-c4ccc(OCCN5CCCCC5)cc4)cnc23)ccn1`, the “activity change, negative = inhibition” value was 376%.

As to `C[C@@H]1COC(Nc2ccc3ncnc(Nc4ccc(OCc5nccs5)c(Cl)c4)c3c2)=N1`, the “activity change, negative = inhibition” value is 0%.

In the case of `CC[C@@H]1C(=O)N(C)c2cnc(Nc3ccc(C(=O)NC4CCN(C)CC4)cc3OC)nc2N1C1CCCC1`, the “activity change, negative = inhibition” value is -44.1%.

As to `O=c1[nH]c(=O)n(C2CCCO2)cc1F` (stereo unspecified), the “activity change, negative = inhibition” value was -23.5% [at 76.3 µM].

As to `CN1CCN(c2cc(C(=O)Nc3ccc4c(c3)-c3c(c(C(N)=O)nn3-c3ccc(F)cc3)CC4)c(Cl)cn2)CC1`, the “activity change, negative = inhibition” value is 110%.
